{"source": "PubChem BioAssay (NCI)", "note": "The panel holds about 79,000 compounds, 15% with a hit somewhere; the sample as a whole holds those more often. A number with no mark means an inactive call. Active and inactive are the calls of the source. Cut-off read from the data, not from the text of the source: active = growth inhibition above about 70%; inactive = the rest."}
{"test": "NCI Yeast Anticancer Drug Screen. Data for the rad50 strain (AID 155);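 note: 0% = growth of vehicle-only cultures of the same strain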", "details": "S. cerevisiae rad50 strain growth inhibition; at 50.0 µM; hits give high values", "how_it_was_run": "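Cells are treated with compound, grown, and their growth is then scored against vehicle-only cultures of the same repair-deficient yeast strain.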"}
{"compound": "Cc1ccc2c(c1)C1(OC(=O)c3ccccc31)c1ccc(F)cc1O2", "note": "(stereo not given)", "growth inhibition": "55%"}
{"compound": "CCCCCCCSCC(O)COC(c1ccccc1)(c1ccccc1)c1ccccc1", "note": "(stereo not given)", "growth inhibition": "-17.5%"}
{"compound": "COc1c(C)cc2c(C(C)C)c(O)c(O)c(C=O)c2c1O", "growth inhibition": "86.1% (active)"}
{"compound": "O=C1CSC(=S)N1c1ccco1", "growth inhibition": "3.4%"}
{"compound": "Nc1nc(Cl)cc(Nc2cc(Cl)cc(Cl)c2)n1", "growth inhibition": "83.2% (active)"}
{"compound": "CC(C)C(=NNC(N)=O)C(C)C", "growth inhibition": "2.1%"}
{"compound": "NC(Cc1cccs1)C(=O)O", "note": "(stereo not given)", "growth inhibition": "-31.9%"}
{"compound": "Cc1cc(N(CCC#N)CCC#N)ccc1/C(N=Nc1ccc([N+](=O)[O-])cc1)=N\\NC(=O)c1cc(Cl)ccc1O", "growth inhibition": "18.9%"}
{"compound": "Cc1ccc(C)c(NC(=O)C(=O)CC(=O)c2cccc3ccccc23)c1", "growth inhibition": "-15.8%"}
{"compound": "CCc1nc(N)nc(N)c1-c1ccc(N(CC)Cc2ccccc2)c([N+](=O)[O-])c1", "growth inhibition": "7.35%"}
{"compound": "Cc1nc2ccc(N)cc2[nH]c1=O", "growth inhibition": "16.9%"}
{"compound": "CCOC(=O)CNC(=O)C(Cc1ccccc1)NC(=O)CNC(=O)OCc1ccccc1", "note": "(stereo not given)", "growth inhibition": "22.4%"}
{"compound": "Oc1c(Cl)cc(N=Cc2ccc(N(CCCCl)CCCCl)cc2)cc1Cl", "growth inhibition": "92.6% (active)"}
{"compound": "O=C1OC(=O)C2C3C=CC(C4C=C(C5CC5)C43)C12", "note": "(stereo not given)", "growth inhibition": "9.8%"}
{"compound": "Cc1ccc(N=C(N)NC#N)cc1", "growth inhibition": "-11.9%"}
{"compound": "COCCCN1C(=O)C2c3[nH]c4ccccc4c3C3CCC(C(C)(C)C)CC3C2C1=O", "note": "(stereo not given)", "growth inhibition": "34.9%"}
{"compound": "CC(=O)N1CN=C2Sc3ccccc3N2C1", "growth inhibition": "4.05%"}
{"compound": "CCCCCCC1OCC(C)([N+](=O)[O-])CO1", "note": "(stereo not given)", "growth inhibition": "13.9%"}
{"compound": "COc1ccccc1NC(=O)C1=C(C)NC(C)=C(C(=O)Nc2ccccc2OC)C1c1ccccc1Cl", "growth inhibition": "11.3%"}
{"compound": "Cc1ccc(-n2cc(-c3ccc(Cl)cc3)c3c(NNC(=S)NCc4ccccc4)ncnc32)cc1", "growth inhibition": "30.9%"}
{"compound": "Cc1cc(C)c2c(ccc3ccccc32)n1", "growth inhibition": "-43.9%"}
{"compound": "C=C(C)S(=O)(=O)c1ccc(C)cc1", "growth inhibition": "11.3%"}
{"compound": "CCCCN=NNc1cn(C2OC(CO)C(O)C2O)c(=O)[nH]c1=O", "note": "(stereo not given)", "growth inhibition": "-22.4%"}
{"compound": "CC(C)CCOC(=O)C(C)(O)C(Cl)c1ccccc1", "note": "(stereo not given)", "growth inhibition": "2.9%"}
{"compound": "CCCNC(=S)N/N=C\\C(C)=N\\Nc1ccc(Cl)cc1", "growth inhibition": "31.4%"}
{"compound": "[Br][Pt+2][Br].[NH-]c1ccc(F)cc1.[NH-]c1ccc(F)cc1", "growth inhibition": "34.9%"}
{"compound": "C(=N\\c1oc(-c2ccccc2)nc1SCc1ccccc1)/c1ccccc1", "growth inhibition": "2.75%"}
{"compound": "CCN(CC)C(=O)C1CCCCN1", "note": "(stereo not given)", "growth inhibition": "1.65%"}
{"compound": "O=[N+]([O-])c1ccc(C=NC23CC4CC(CC(C4)C2)C3)cc1", "growth inhibition": "-8.05%"}
{"compound": "O=C(O)CC(NC(=O)OCc1ccccc1)C(=O)OCc1ccccc1", "note": "(stereo not given)", "growth inhibition": "0.55%"}
{"compound": "O=C(Nc1ccc(S(=O)(=O)N2CCCCC2)cc1)OC1CCCCCC1", "growth inhibition": "10.1%"}
{"compound": "NCCNc1nc(NCCN)nc(N(CCN)CCN)n1", "growth inhibition": "4.85%"}
{"compound": "CC1CC(C)CN(S(=O)(=O)c2cc(Cl)c(Oc3ccc([N+](=O)[O-])cc3Cl)c(Cl)c2)C1", "note": "(stereo not given)", "growth inhibition": "7.8%"}
{"compound": "O=C1CCCCCCCCC1=O", "growth inhibition": "3.5%"}
{"compound": "O=CC(CO)CC(C=O)n1cnc2c(=O)[nH]cnc21", "note": "(stereo not given)", "growth inhibition": "-11.2%"}
{"compound": "O=C(NNC(=O)C(Oc1ccccc1)c1ccccc1)C(Cl)Cl", "note": "(stereo not given)", "growth inhibition": "-9.5%"}
{"compound": "Nc1ccc(C2=Nc3ccccc3SC(c3ccccc3O)C2)cc1", "note": "(stereo not given)", "growth inhibition": "24.8%"}
{"compound": "CC(C(=O)c1ccccc1)C(=O)c1ccccc1", "growth inhibition": "-2.7%"}
{"compound": "CC(=O)Nc1ccc(S(=O)(=O)N/N=c2/sc3ccccc3n2C)cc1N", "growth inhibition": "-4.6%"}
{"compound": "CCOC(=O)C(/C=N\\C(=S)Nc1ccc(OCC)cc1)=C(/O)c1ccccc1", "growth inhibition": "-49.1%"}
